# Several values for one entry are separate records, joined by “and”; a condition that tells them apart may be missing. Identical values can stand only once. About 11,000 (3.5%) of roughly 310,000 compounds were called active. About 4% were inconclusive and are not listed. The sample holds actives, similar compounds and a random draw of the others, so the mix is not that of the screen. Unmarked numbers belong to inactive results. Calls come from the whole dose curve; as a rule, active = well fitted inhibition curve with a large enough effect; inconclusive = small, poorly fitted or top-dose-only effect, or another doubt; inactive = no such curve, though single readings can be large or run the other way.
# Biological target: 4'-phosphopantetheinyl transferase ffp (Bacillus subtilis) (UniProt Q9F4F7)
# Experiment: qHTS Assay for Inhibitors of Bacillus subtilis Sfp phosphopantetheinyl transferase (PPTase);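 note: the enzyme is Sfp with the accession as filed and its product quenches rhodamine fluorescence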;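 for largest response in the series, negative = inhibition: 0% = enzyme reaction without inhibitor and -100% = no enzyme wells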
# Settings: Biochemical Sfp PPTase activity
# Outline: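 Buffer: 50 mM Hepes-Na pH 7.6, 10 mM MgCl2, 0.01% Nonidet P-40, 0.01% BSA. Enzyme 15 nM, pre-exposed to compound 15 min; substrates then added and fluorescence change tracked over 30 min.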
# Potency is the fitted concentration of half-maximal effect.
SMILES,"largest response in the series, negative = inhibition",Potency
O=C(O)CCCC(=O)N1N=C(c2ccco2)CC1c1ccco1 (stereo not drawn),5.11%,–
COc1ccc(/C(O)=C2/C(=O)C(=O)N(CCCN(C)C)C2c2ccccc2)cc1OC (stereo not drawn),6.96%,–
CC(=O)c1c(-c2ccccc2)c2ccccc2[nH]c1=O,28.5%,–
COC(=O)C1=CN(c2ccc(F)c(F)c2)C=C(C(=O)OC)C1c1ccc([N+](=O)[O-])cc1,-0.236%,–
O=C(NN1C(=O)C2C(C1=O)C1C=CC2C12CC2)c1ccccc1Cl (stereo not drawn),12.4%,–
Cc1cccc(N2CCN(C(=O)CCS(=O)(=O)c3ccc4c(c3)NC(=O)C(C)S4)CC2)c1C (stereo not drawn),10.9%,–
O=C(c1ccco1)N1CCN(C(=O)c2cc(-c3ccccc3F)no2)CC1,1.68%,–
CNc1nnc(-c2ccco2)s1,5.68%,–
N=C(N)SCc1cccc2ccccc12,-0.359%,–
CC(C)C[C@H]1CN=C(Nc2ccccc2)N1CC1CCCCC1,6.04%,–
Nn1cnnc1N/N=C/c1cc([N+](=O)[O-])c(Cl)cc1Cl,–,50.1 µM (active)
CCc1ccc2c(c1)C1(NN=C(c3ccccc3)S1)C(=O)N2 (stereo not drawn),–,8.91 µM (active)
O=C(Nc1nc2c(F)cc(F)cc2s1)C1COc2ccccc2O1 (stereo not drawn),-2.2%,–
COc1ccc(C2=NS(=O)(=O)N(C)C(C(=O)N3CCCCC3)=C2)cc1,1.59%,–
COC(=O)c1sc(=S)n(-c2ccccc2)c1N,–,31.6 µM (active)
CCCCCCCCCCOC(=O)Cn1c(COc2cccc(OC)c2)[n+](C)c2ccccc21,–,44.7 µM (active)
COCCn1c(C)cc(C2=NNC(=Nc3ccc(F)cc3)SC2)c1C,–,50.1 µM (active)
CCc1ccc(N(C(=O)c2csnn2)C(C(=O)NC2CCCCC2)c2cccnc2)cc1 (stereo not drawn),-9.84%,–
COc1ccc(Nc2nc(-c3cccnc3)nc3ccccc23)cn1,5.49%,–
CCCN1CCN(C(=O)CCCNC(=O)c2ccc(Cl)cc2)CC1,8.54%,–
COc1ccc2[nH]c(=O)c(C3c4cc(OC)c(OC)cc4CCN3C(=O)c3ccco3)cc2c1 (stereo not drawn),-2.97%,–
C/C(=N/NC(=O)c1ccncc1)c1ccc2c(c1)OCO2,4.66%,–
CN(C)C(=O)c1ccc(NC(=O)c2ccccc2-c2ccccc2)cc1,-2.24%,–
Cc1ccc(OC(=O)c2cncc(Br)c2)c(C)c1,-4.31%,–

SMILES,"largest response in the series, negative = inhibition",Potency
CCOC(=O)c1csc(CCNC(=O)c2oc3c(Cl)cc(C)cc3c2C)n1,-19.2%,–
CCCCNc1nc(C)nc2c1nc(-c1ccccc1)n2CCCCN(CC)CC,23.3%,–
Cc1ccnc(-n2sc3ccccc3c2=O)n1,–,2.51 µM (active)
COC(=O)c1ccc(OC(=O)c2cnccn2)cc1,-8.15%,–
Cc1cccc(OCC(=O)NCCNC(=O)c2cccnc2)c1,3.63%,–
COc1ccc(N2C(=O)CC(Sc3n[nH]c(-c4ccc(C)cc4)n3)C2=O)cc1 (stereo not drawn),–,25.1 µM (active)
Cc1ccc(Cc2nc(-c3cccc(C)c3)no2)cc1,12.9%,–
CCCC[C@H]1COCCS(=O)(=O)N1Cc1cccc(Cl)c1,-5.24%,–
O=C(NC1CCCC1)C(=O)c1c[nH]c2ccccc12,20.8%,–
COc1ccc(N2CCN(C(=O)c3cn(C)c4ccc(S(=O)(=O)N5CCOCC5)cc4c3=O)CC2)cc1,1.25%,–
CCCCc1nnc(NC(=O)CS(=O)(=O)Cc2ccccc2)s1,8.57%,–
CCOc1cc(NC(=O)Nc2ccccc2)c(OCC)cc1NC(=O)CC,17.2%,–
CCOCCCNc1nc(-c2ccccc2)nc2ccccc12,14.7%,–
COCCN1CCn2c(nc3cc(NS(C)(=O)=O)ccc32)C1,11.6%,–
Cc1cc(C(F)(F)F)nn1-c1nc(-c2ccco2)cc(C(F)(F)F)n1,11.9%,–
O=S(=O)(c1ccc(Br)cc1)c1nc(-c2ccccc2)oc1N1CCOCC1,-5.06%,–
COC(=O)c1c(-c2ccc(C)cc2)csc1N,–,44.7 µM (active)
Nc1scc[n+]1Cc1cccc2cccnc12,17.3%,–
COc1ccc(NC(=O)C2CCC(CNC(=O)[C@@H]3Cc4ccccc4CN3)CC2)cc1 (stereo partly drawn),7.97%,–
C#CCOc1ccc(/C=C2/C(=O)NN(c3ccccc3)C2=O)cc1OC,8.7%,–
Cc1ccccc1N1CC(C(=O)Nc2nnc(SCCC3OCCO3)s2)CC1=O (stereo not drawn),-15.5%,–
CCN1C(=NCCc2cccnc2)N[C@@H](c2ccccc2)C(C(=O)OC)=C1C,4.98% and 1.06%,–
COc1ccc2[nH]c(=S)cc(C)c2c1,–,39.8 µM (active)
O=C(c1c(F)cccc1Cl)N1CCN(c2ccccn2)CC1,2.71%,–

SMILES,"largest response in the series, negative = inhibition",Potency
Cc1sc(NC(=O)C2C3CCC(O3)C2C(=O)O)c(C(=O)OC(C)C)c1-c1ccc(Cl)cc1 (stereo not drawn),–,56.2 µM (active)
Cc1ccccc1NC(=O)C1CCCN(C(=O)NCc2ccccc2)C1 (stereo not drawn),-0.998%,–
Cc1cccc(C2=N/C(=C/c3cccs3)C(=O)O2)c1,-1.85%,–
O=C(C1CCC1)N1CCN(c2ccccc2)CC1,17.5%,–
CCOC(=O)N1CCN(C(=O)C2CCN(c3ncnc4c3sc3cccc(F)c34)CC2)CC1,-3.49%,–
C[C@H](NC(=O)c1nc[nH]c1C(=O)NCC(=O)OC(C)(C)C)c1ccccc1,10.2%,–
COc1ccc(CN2C3CCCC2CC(NC(=O)c2cccc(F)c2)C3)cc1 (stereo not drawn),9.04%,–
O=C(CN1CCOCC1)N/N=C/c1ccc(-c2ccc(Br)cc2)o1,-29.3%,–
Cc1ccc(C)c(S(=O)(=O)Nc2cc(C)on2)c1,10.8%,–
CC(=O)NCC(=O)N1CCC(n2nccc2NC(=O)CCCc2ccccc2)CC1,13.4%,–
CCCCn1c(N)c(N(CCOC)C(=O)c2oc3ccc(OC)cc3c2C)c(=O)[nH]c1=O,15.3%,–
Cc1ccc(/C=C2\SC(=S)N(CCC(=O)Nc3ccc(O)cc3)C2=O)cc1,15.8%,–
COCCN(C(=O)CCC(=O)Nc1nccs1)C(C(=O)NCCC(C)C)c1ccc(F)cc1 (stereo not drawn),9.51%,–
Cc1ccc(CNC(=O)CCC(=O)N2CC(C)Sc3ccccc32)cc1 (stereo not drawn),23.4%,–
Cc1cc(C(F)F)nn1CC(=O)NC1CCCCCC1,15.4%,–
O=C(Nc1nnc(-c2ccccc2F)s1)c1ccccc1F,-1.78%,–
Nc1nnnn1CC(=O)N/N=C/c1ccc(-c2cccc(Cl)c2)o1,–,25.1 µM (active)
COc1cc(C(C(=O)NC2CCCC2)N(Cc2ccccc2)C(=O)c2snc(C(N)=O)c2N)ccc1O (stereo not drawn),4.51%,–
O=C(O)[C@@H](S)[C@H](S)C(=O)O,–,1.12 µM (active)
CC(Sc1sc(=S)sc1SC(C)C(=O)O)C(=O)O (stereo not drawn),–,79.4 µM (active)
Cc1ccc(C)c(NC(=O)CCC(=O)NNC(=O)c2cccs2)c1,3.73%,–
Cc1nn(C)c(Oc2ccccc2)c1[N+](=O)[O-],4.16%,–
Cc1cc(C)n(-c2ccc3nncn3n2)n1,10.3%,–
C[n+]1ccc(/C=C/c2c[nH]c3ccccc23)cc1,–,56.2 µM (active)

SMILES,"largest response in the series, negative = inhibition",Potency
Cc1ccc(/C([O-])=C(/C(=S)NCc2ccco2)[n+]2ccccc2)cc1[N+](=O)[O-],–,25.1 µM (active)
CCCn1c(C2CCCN2c2nc(-c3ccc(OC)cc3)cs2)nc2ccccc21 (stereo not drawn),–,89.1 µM (active)
O=C1/C(=C\c2ccsc2)NC(=S)N1c1ccccc1,4.5%,–
CCN(CC)C(=O)c1sc2nc(-c3ccccc3)ccc2c1N,–,20 µM (active)
Cn1c(Cn2nnc3ccccc32)nnc1SCC(=O)c1ccccc1F,–,50.1 µM (active)
Cc1cc(C)nc(N/N=C/c2c(C)oc3ccccc23)n1,-2.54%,–
Fc1ccccc1Cn1cnc(NC(=S)NCCc2ccccc2)n1,-24.4%,–
O=S(=O)(c1ccccc1)N(Cc1cccc(F)c1)c1ccccc1,13.8%,–
COC(=O)c1c(NC(=O)c2cccs2)sc2c1CCCC2,6.07%,–
CC1=CCC2C(=O)N(c3cccc(C(=O)NC(C)c4ccccc4)c3)C(=O)C2C1 (stereo not drawn),5.16%,–
CCOC(=O)C1=C(C)NC(=O)N(C(C)=O)C1c1ccc(Cl)cc1 (stereo not drawn),19%,–
O=C(COc1ccc(Cl)cc1)Nc1ccc2oc(=O)ccc2c1,-10.1%,–
CCOc1cc(C)ccc1OCc1nnc(SCC(=O)Nc2cccc(C(=O)O)c2)n1-c1ccccc1,22.3%,–
O=CN1CCN(C(=O)c2ccc3c(c2)OCO3)CC1,5.66%,–
CCC(C)NC(=O)C1c2ccccc2Oc2ccccc21 (stereo not drawn),5.93%,–
CC(C)(C)OC(=O)NCCCC1=CC2=CC(=O)C(C)(OC(=O)c3ccco3)C(=O)C2=CO1 (stereo not drawn),-0.751%,–
CC(C)NC(=O)COCc1cc(-c2ccc3c(c2)OCO3)on1,4.15%,–
O=C(/C=C/c1ccc(Cl)cc1)NCCCn1ccnc1,-28%,–
C#CCC(C(=O)OC)(C(=O)OC)C(C[N+](=O)[O-])c1ccccc1 (stereo not drawn),-5.44%,–
CSc1ncccc1C(=O)NC1CCCCCC1,8.17%,–
CC(C)c1nnc(NC(=O)CCC(=O)N2CCN(c3cccc(Cl)c3)CC2)s1,0.428%,–

# Reference: PubChem BioAssay AID1490 (National Center for Advancing Translational Sciences (NCATS), 2009)
